Pf growth 96h – Primary qHTS for delayed death inhibitors of the malarial parasite plastid, 96 hour incubation | AID 504834, 2011 | actives 6.9% (n = 320,000) | Potency, µM (doses to about 28.7 µM), inactives show at the top dose activity change, negative = inhibition, hits mostly inhibitors | P. falciparum luciferase reporter growth, 96 h; also: potency is read from the fitted curve at half-maximal effect
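Compounds incubated with erythrocytes infected by luciferase-expressing P. falciparum (2% hematocrit, 0.05% parasitemia final) for 96 hours, 37 C in 5% CO2. Growth inhibition scored as decreased luciferase luminescence.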
FBPA Giardia inh – qHTS Assay for Inhibitors of Fructose-1,6-bisphosphate Aldolase from Giardia Lamblia; purified Giardia FBPA; A8B2U2; Potency, µM (doses to about 59.6 µM), for the others: at the top dose activity, negative = inhibition, actives largely listed as inhibitors; AID 2451, 2010; actives 0.71% (n = 290,000); also: potency is read from the fitted curve at half-maximal effect; nearly all actives have a fitted effect of over 55% in size
Target sequence (A8B2U2 whole entry, looked up): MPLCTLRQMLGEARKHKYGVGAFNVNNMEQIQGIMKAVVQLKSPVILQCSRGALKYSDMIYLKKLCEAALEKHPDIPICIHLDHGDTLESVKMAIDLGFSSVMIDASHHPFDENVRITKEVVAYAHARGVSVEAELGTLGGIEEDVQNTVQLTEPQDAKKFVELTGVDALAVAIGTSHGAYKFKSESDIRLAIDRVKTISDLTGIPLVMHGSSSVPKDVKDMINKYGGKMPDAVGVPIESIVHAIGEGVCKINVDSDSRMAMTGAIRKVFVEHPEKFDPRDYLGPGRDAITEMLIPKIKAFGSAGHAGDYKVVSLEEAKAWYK
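Giardia FBPA (40 nM reagent) was preincubated 10 min at RT with compound (up to 57.5 uM final), then substrate plus GAPDH/TPI/NAD/arsenate coupling system with diaphorase/resazurin was added; resorufin fluorescence (525/598 nm) was read after 20 min.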
HCMV antiviral – qHTS Assay for inhibitors of the human cytomegalovirus (HCMV); HFF cells, HCMV-luciferase reporter, 72 h; hits give low values; activity change, negative = inhibition, % at 57.5 µM; actives 4.5% (n = 410,000); AID 1259415, 2018; in the data active = activity change below about -60%; inconclusive = no clear call, values can overlap the other calls; inactive = above about -39%
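HFF cells seeded 16 h at 37C, treated with compounds, infected with luciferase-reporter HCMV at MOI 1 PFU/cell; luciferase read at 72 h post infection, normalized to buffer-only and Salinomycin controls.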
Pf growth 48h – Primary qHTS for delayed death inhibitors of the malarial parasite plastid, 48 hour incubation; actives 5.9% (n = 310,000); P. falciparum luciferase growth in erythrocytes, 48 h; Potency, µM (doses to about 28.7 µM), for inactives: at the top dose activity change, negative = inhibition, usual class: inhibitors; also: potency is read from the fitted curve at half-maximal effect
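Erythrocytes infected with P. falciparum carrying an integrated firefly luciferase reporter (2% hematocrit, 0.1% parasitemia final) were exposed to compounds in RPMI 1640 with 0.5% Albumax at 37 C, 5% CO2. Growth inhibition was scored as reduced luminescence.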
Sm TGR block – qHTS Assay for the Inhibitors of Schistosoma Mansoni Peroxiredoxins | Schistosoma mansoni thioredoxin glutathione reductase (TGR), Q962Y6 | purified TGR, DTNB reduction, TNB absorbance 405 nm | Potency, µM (titrated, usually from 114 µM), for the others: at the top dose activity change, negative = inhibition, hits mostly inhibitors | actives 3% (n = 360,000); also: potency is read from the fitted curve at half-maximal effect; nearly all actives have a fitted effect of over 60% in size
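First, TGR (20 nM dispensed) and NADPH were mixed with compound. Second, a 15 min room-temperature incubation followed. Third, further NADPH and then DTNB were added to start the reaction. Finally, TNB absorbance was monitored kinetically.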
* = called active by the depositor; u = inconclusive; x = no result given; [ ] = remark or other dose. A selection: hits, their analogues and other compounds. The true share with any hit is near 14%. Unless noted, calls follow the shape of the dose curve; as a rule, active = well fitted curve in the direction sought with a large enough effect; inconclusive = small, poorly fitted or top-dose-only effect, or another doubt; inactive = no such curve, though single readings can be large; an effect the other way counts as inactive or inconclusive. % is scaled to controls: 0 for no effect and ±100 for the full control effect.

SMILES | Pf growth 96h | FBPA Giardia inh | HCMV antiviral | Pf growth 48h | Sm TGR block
CCOC(=O)N1CCN(S(=O)(=O)N2CCCC(C(=O)NCc3ccc(C)cc3)C2)CC1 (centres undefined) | x | x | -4 | x | x
Cc1ccc(NC(=O)c2cc(S(=O)(=O)N3CCOCC3)cs2)cc1 | 34% | 2% | 4 | u | 7%
Cc1ccc(-c2nc3c(c(=O)c4ccccc4n3C)c(=O)n2-c2ccccc2)cc1 | u | 10% | u | -4% | -6%
CC1(C)Cc2c(C#N)c(SCC(=O)c3ccccc3)nc(N3CCOCC3)c2CS1 | u | -11% | 18 | 2.3µM* | -21%
COC(=O)c1ccc(NC(=O)c2ccc(NS(=O)(=O)c3cccc4cccnc34)cc2)cc1 | 23% | -4% | x | 3% | 6%
Cc1ccc(N(CC(=O)N2CCN(c3cccc(Cl)c3)CC2)S(=O)(=O)c2c(C)noc2C)cc1 | x | x | -20 | x | 0%
O=[N+]([O-])c1ccc(-c2nc3ccc([N+](=O)[O-])cc3[nH]2)cc1 | u | -19% | 4 | u | 0%
O=C1C=C(c2cccc(CO)c2)C[C@@H](c2ccc(Cl)cc2)C1 | 0.47µM* | x | -1 | 0.33µM* | 15%
COc1ccc(NS(=O)(=O)NC(=O)c2c[nH]c3ccccc23)cc1 | 39% | x | -25 | 3% | -4%
CCS(=O)(=O)N1CC2(C1)CN(S(=O)(=O)c1ccc(C)cc1)[C@@H](CO)c1[nH]c3cc(OC)ccc3c12 | x | x | 3 | x | x
Cc1ccc(S(=O)(=O)N2CCCC2CNC(=O)c2ccc(F)c(F)c2)cc1 (centres undefined) | u | x | -29 | 10µM* | -13%
COc1ccc(C(=O)N/N=C(\C)c2cccc(NC(=O)c3ccc(F)cc3)c2)c(OC)c1 | -17% | x | -61* | 0% | -11%
CC1(C)CCC[C@]2(C)C3CC(=O)O[C@@]3(C)CC[C@H]12 (some centres undefined) | x | 8% | x | x | x
CCOc1ccccc1Nc1sc(C(=O)c2ccc(Cl)cc2)c(N)c1C(=O)NCCc1ccccc1 | x | x | 18 | x | -2%
OC1CCN(c2cc(-c3ccccc3)nc3cc(-c4ccc(F)cc4)nn23)CC1 | 20% | -6% | -30 | u | x
COC(C(=O)NNC(=O)CCc1ccccc1)c1ccccc1 (centres undefined) | -39% | 1% | 20 | -30% | 3%
CCC(=O)Nc1ccc(C(=O)Cn2ncc(Cl)c(Cl)c2=O)cc1 | -9% | 0% | -103* | -21% | 2.8µM*
N#Cc1cc(C#N)c(N2CCN(c3cccc(Cl)n3)CC2)nc1N | 1.7µM* | 1% | 50 | 3.7µM* | 10%
Cc1ccc(/C=C/C(=O)Nc2ccc(O)c3c(=O)cc(-c4ccccc4Cl)oc23)cc1 | 10µM* | 5% | -2 | u | 3%
O=C(Nc1ccc(Cl)cc1)N1CCC(c2nc(-c3ccccc3Cl)no2)CC1 | x | 6% | -32 | 1.9µM* | -11%
O=C(Nc1nc(-c2cccc([N+](=O)[O-])c2)cs1)C(c1ccccc1)c1ccccc1 | 29% | -6% | 23 | u | 2%
COc1ccccc1NC(=O)CSc1nnnn1-c1ccc(C(=O)O)cc1 | 12µM* | 7% | -22 | 38% | 28%
CN(Cc1nc2ccccc2c(=O)[nH]1)C(=O)C1CC(=O)N(c2cccc3ccccc23)C1 (centres undefined) | x | x | 24 | x | x
CC(NC(=S)NC1CCCCC1)c1ccc(C(C)(C)C)cc1 (centres undefined) | -7% | 18% | -97* | 5.9µM* | -24%
C/C(=N\NC(=O)c1ccn(C)n1)c1ccco1 | u | 1% | 57 | 121% | -10%
SMILES | Pf growth 96h | FBPA Giardia inh | HCMV antiviral | Pf growth 48h | Sm TGR block
CN1CCN(c2ccc(S(=O)(=O)N3CCCCC3)cc2NC(=O)c2ccc3ccccc3c2)CC1 | 9.3µM* | 0% | -16 | 9.3µM* | -2%
COc1ccc(NC(=O)CSc2nnc(Cn3cnc([N+](=O)[O-])n3)n2C)cc1 | 16% | -13% | -8 | 11% | 5%
Cc1ccccc1Cc1c(C)nc2nc(SCC(=O)NCCCN3CCCCC3)nn2c1C | 30% | -2% | x | -17% | -10%
Cc1cc(C)nc(NC(=O)c2c(F)c(F)c(F)c(C(=O)Nc3cc(C)cc(C)n3)c2F)c1 | x | x | -15 | x | x
Cc1oc(=O)oc1CN1CCN(c2cc3c(cc2F)c(=O)c(C(=O)O)c2n3C(C)S2)CC1 (centres undefined) | 1.7µM* | x | x | 2.4µM* | x
COc1ccc(C(=O)NCCCc2nc3ccccc3n2Cc2ccccc2C)cc1OC | 9.3µM* | 3% | -10 | u | -7%
CCN(CC)CCOc1ccc(Br)cc1 | 2.6µM* | -18% | u | 4% | -6%
Fc1ccccc1N1CCN(C2CCN(Cc3c[nH]c4ccccc34)CC2)CC1 | 3.7µM* | 0% | -18 | x | 14%[11.4 µM]
CC1CCN(c2nn3c(=O)c(C(=O)NC(C)C)cnc3s2)CC1 | x | x | 21 | x | 48%
CC(C)N(CCn1c(SCC(=O)Nc2cccnc2Cl)nc2ccccc2c1=O)C(C)C | 5.9µM* | x | -17 | u | -3%
Cc1ccc(C(=O)Nc2ccccc2N2CCCCC2)cc1 | 13% | 4% | -11 | u | -4%
O=C(Nc1ccccc1)Nc1ccc(S(=O)(=O)N2CCCCC2)cc1 | -12% | -4% | -14 | u | 0%
CC(=O)N1CCC[C@@]2(CCN(C(c3ccccc3)c3ccccc3)C2)C1 | x | 6% | x | x | x
CCCCOc1ccc(C(O)(CC)CCN2CCOCC2)cc1 (centres undefined) | 68% | -4% | -9 | -1% | 20µM*
S=C(NC12CC3CC(CC(C3)C1)C2)N1CCCC1 | 29% | 5% | -17 | -2% | 5%
COc1ccc(F)cc1COc1nc(C)nc2ccccc12 | u | 7% | u | -18% | 4%
CCCc1nc2c(C)ccc(C)c2c(N)c1CC | 9.3µM* | u | -2 | 13µM* | 2%
COc1cccc(C(=O)NC2C(=O)N3C(C(=O)O)=C(COC(C)=O)CSC23)c1 (centres undefined) | -20% | x | -2 | 3% | 13µM*
O=[N+]([O-])c1ccc(N=Cc2ccc(Br)c([N+](=O)[O-])c2)cc1 | u | -12% | u | 0% | 32µM*
C/C(=N\NC(=O)c1cccc(Cl)c1)c1cccc(NC(=O)c2ccco2)c1 | 12µM* | -1% | -26 | u | -1%
CC(C)(C)NC(=O)CN1CCCN(C(=O)COc2ccc(Cl)c3ccccc23)CC1 | u | x | -7 | 12µM* | -6%

From PubChem
